# Screens as filed in PubChem BioAssay.
# A selection: hits, their analogues and other compounds. The true share with any hit is near 2.4%.
# POLK inh: DNA polymerase kappa (human) inhibition; Q9UBT6; purified Pol kappa, fluorescent DNA synthesis assay, 10 min; Potency, µM (top dose mostly 107 µM), inactives show at the highest dose activity, negative = inhibition, actives largely listed as inhibitors; 400,000 tested, 0.53% active; also: % is scaled to controls: 0 for no effect and ±100 for the full control effect
#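 Pol kappa 10 nM + cpd, 15 min RT; start w/ substrate 50 nM final; fluorescence kinetic read, 0 and 10 min. Neg ctrl: buffer, no enzyme.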
# POLH inh: blocks human DNA polymerase eta activity. Q9Y253. recombinant Pol eta, fluorescent DNA replication assay. Potency, µM (doses to about 114 µM), for the others: top-dose activity change, negative = inhibition, hits mostly inhibitors. 390,000 tested, 1.2% active. AID 588591; also: % is scaled to controls: 0 for no effect and ±100 for the full control effect
#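 Pol eta (10 nM) was preincubated with compounds for 15 min at room temperature, after which fluorescent replication substrate (50 nM final) was added to start the reaction. Fluorescence was read kinetically at 0 and 10 min.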
# WRN helicase inh: inhibitors of human WRN helicase; WRN helicase unwinding, fluorescent forked duplex, kinetic; Q14191; AID 651768; Potency, µM (doses to about 114 µM), without a hit: top-dose activity change, negative = inhibition, actives largely listed as inhibitors; 360,000 tested, 0.46% active; also: % is scaled to controls: 0 for no effect and ±100 for the full control effect; nearly all actives have a fitted effect of over 55% in size
# Target sequence (Q14191 whole entry, looked up): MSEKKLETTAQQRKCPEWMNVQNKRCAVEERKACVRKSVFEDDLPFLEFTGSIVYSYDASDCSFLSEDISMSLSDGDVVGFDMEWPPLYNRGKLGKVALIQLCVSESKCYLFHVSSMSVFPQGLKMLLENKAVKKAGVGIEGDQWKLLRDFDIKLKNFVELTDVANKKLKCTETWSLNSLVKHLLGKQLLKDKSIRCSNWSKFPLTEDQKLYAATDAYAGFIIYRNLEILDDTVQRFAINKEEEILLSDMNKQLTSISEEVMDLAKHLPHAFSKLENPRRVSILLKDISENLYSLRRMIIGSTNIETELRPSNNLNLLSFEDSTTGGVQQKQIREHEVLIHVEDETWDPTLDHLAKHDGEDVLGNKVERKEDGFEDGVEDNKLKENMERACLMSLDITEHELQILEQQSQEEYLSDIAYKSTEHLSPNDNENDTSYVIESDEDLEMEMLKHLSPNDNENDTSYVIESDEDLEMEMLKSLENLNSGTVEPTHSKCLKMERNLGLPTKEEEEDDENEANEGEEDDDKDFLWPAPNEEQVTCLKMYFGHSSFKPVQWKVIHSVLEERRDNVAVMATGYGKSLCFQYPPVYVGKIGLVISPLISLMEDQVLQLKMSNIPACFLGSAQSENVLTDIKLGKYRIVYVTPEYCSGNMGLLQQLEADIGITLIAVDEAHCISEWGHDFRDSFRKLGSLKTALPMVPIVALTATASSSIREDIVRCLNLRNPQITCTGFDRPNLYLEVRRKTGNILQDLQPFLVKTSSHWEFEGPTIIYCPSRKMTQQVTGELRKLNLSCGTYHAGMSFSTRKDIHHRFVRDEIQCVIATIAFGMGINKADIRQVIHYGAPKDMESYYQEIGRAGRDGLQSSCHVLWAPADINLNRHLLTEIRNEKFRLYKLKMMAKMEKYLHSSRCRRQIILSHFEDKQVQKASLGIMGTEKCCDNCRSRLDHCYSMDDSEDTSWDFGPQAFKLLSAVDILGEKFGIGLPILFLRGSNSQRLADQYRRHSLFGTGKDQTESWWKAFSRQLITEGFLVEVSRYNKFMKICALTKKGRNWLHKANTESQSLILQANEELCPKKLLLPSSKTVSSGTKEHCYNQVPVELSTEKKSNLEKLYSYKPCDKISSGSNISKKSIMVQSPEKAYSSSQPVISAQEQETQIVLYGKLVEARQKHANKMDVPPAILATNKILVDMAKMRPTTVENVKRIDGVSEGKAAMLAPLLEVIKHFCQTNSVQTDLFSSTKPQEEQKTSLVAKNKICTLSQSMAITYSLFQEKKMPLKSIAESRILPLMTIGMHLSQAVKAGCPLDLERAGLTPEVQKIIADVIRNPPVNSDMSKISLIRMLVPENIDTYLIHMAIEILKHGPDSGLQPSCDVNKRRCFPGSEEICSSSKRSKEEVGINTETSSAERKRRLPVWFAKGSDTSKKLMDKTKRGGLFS
#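 Kinetic red-fluorescence monitoring (525/598 nm) tracks WRN helicase activity after 100 nM fluorophore-quencher forked duplex and 2 mM ATP are added to 20 nM enzyme pretreated 15 min at room temperature with compound.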
# FEN1 inh: inhibitors of human flap endonuclease 1 | AID 588795 | Potency, µM (highest dose often 114 µM), without a hit: top-dose activity change, negative = inhibition, actives largely listed as inhibitors | Recombinant FEN1 flap cleavage, fluorescence, 15 min | 390,000 tested, 0.35% active | P39748; also: % is scaled to controls: 0 for no effect and ±100 for the full control effect; nearly all actives have a fitted effect of over 65% in size
#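 In this screen, 50 nM flap DNA substrate was added to 10 nM FEN1 pretreated with compound for 15 min at room temperature; cleavage was followed with reads at 0 and 15 min, and Hill fitting gave concentration–response parameters.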
# Pol iota inh: inhibitors of human DNA polymerase iota; Potency, µM (highest dose often 115 µM), inactives show top-dose activity, negative = inhibition, most hits filed as inhibitors; Q9UNA4; 390,000 tested, 1% active; Pol iota fluorescent replication assay, 10 min
#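 Fluorescent replication assay read twice, at 0 min and 10 min after adding 50 nM (final) substrate. Enzyme (10 nM) and compounds were first incubated 15 min at room temperature; enzyme-free buffer wells were negative controls.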
# Pol beta inh: DNA polymerase beta (human) inhibition | P06746 | Pol beta primer extension/strand displacement, fluorescence kinetic | Potency, µM (series often up to 114 µM), for inactives: at the top dose activity change, negative = inhibition, actives largely listed as inhibitors | 340,000 tested, 1.3% active; also: % is scaled to controls: 0 for no effect and ±100 for the full control effect
#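 Curves were derived by four-parameter Hill fits of normalized qHTS data. The kinetic fluorescent primer-extension read was taken at 0 and 10 min after 50 nM substrate, following a 15 min room-temperature preincubation of 10 nM enzyme with compounds.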
# * marks the source's active call; other numbers are inactive results; ? = inconclusive; . = no result shown; [ ] = another dose, or the depositor's remark. Calls follow the shape of the dose curve; as a rule, active = well fitted curve in the direction sought with a large enough effect; inconclusive = small, poorly fitted or top-dose-only effect, or another doubt; inactive = no such curve, though single readings can be large; an effect the other way counts as inactive or inconclusive. Potency is read from the fitted curve at half-maximal effect.
SMILES,POLK inh,POLH inh,WRN helicase inh,FEN1 inh,Pol iota inh,Pol beta inh
CCOc1ccc(CCNC(=O)c2cc3c(s2)-c2ccccc2OC3)cc1OCC,-3%,-9%,.,-13%,?,32µM*
CCOc1ccc(CN(C(=O)/C=C/c2ccco2)C2CCS(=O)(=O)C2)cc1 (stereo unspecified),-20%,0%,2%,-7%,?,?
O=C(OCC(=O)N1CCN(c2ccccc2)CC1)c1cccc([N+](=O)[O-])c1,2%,-17%,-11%,-3%,-1%,.
CCCCn1c(N)c(-c2nc3ccccc3s2)c2c([N+](=O)[O-])nn(C)c(=O)c21,14%,-7%,-16%,4%,-17%,-7%
CCCCC(CC)CCC(CC(C)C)OS(=O)(=O)O (stereo unspecified),5%[19.4 µM],.,.,.,.,.
O=C(/C=C/c1c(F)cccc1Cl)N1CCOCC1,5%,-19%,5%,0%,18%,32µM*
CCCN(C(=O)NCc1noc2ccc(C)cc12)c1ccc(Cl)c(Cl)c1,2%,-16%,.,-7%,28%,-1%
O=S(=O)(NCCc1nnc2ccc(SCc3c(F)cccc3Cl)nn12)c1ccccc1,?,-17%,.,?,1%,55%
CCCCNC(=O)N1CCN(c2ccnc3cc(Cl)ccc23)CC1,-3%,?,50µM*,?,28µM*,2%
CCOc1cc(N2CCOCC2)c(OCC)cc1NC(C)C(=O)N1CCN(CC)CC1 (stereo unspecified),?,-7%,?,-32%,13µM*,?
O=C1C=C(O)c2cccc3cccc1c23,-6%,-1%,-9%[57.1 µM],2µM*,13%,-8%
C[C@H]1c2cccc(O)c2C(O)=C2C(=O)C3(O)C(O)=C(C(N)=O)C(=O)[C@@H](N(C)C)[C@@H]3[C@@H](O)[C@@H]21 (stereo partly specified),1%,-8%,3%,?,-13%,.
Cc1cc(N)ccc1N1CCCC1,0%,1%,50µM*,40µM*,?,97%
NNC(=S)Nc1cccc(-c2n[nH]c(=S)o2)c1,-30%,79µM*,-17%[11.6 µM],50µM*,-12%,?
O=C(NCc1ccco1)C1Cc2ccccc2CN1S(=O)(=O)c1ccccc1F (stereo unspecified),?,10µM*,?,-21%,13µM*,.
Cc1ccc(CNc2ncnc3c2c(-c2ccccc2)cn3-c2cccc(Cl)c2)cc1,-12%[60.1 µM],-14%,.,-8%,?,1%
O=Cc1cc(N=Nc2cccc(C(=O)O)c2)ccc1O,?,?,-10%[11.6 µM],-14%,?,35µM*
Cc1nnc(N/N=C/c2ccc(-c3ccccc3F)o2)n1N,-20%,8%,-9%[11.6 µM],-8%,3.5µM*,?
CC(C)c1ccc(Nc2cc(C(=O)NC3CCCCC3)c3ccccc3n2)cc1,-2%,-13%,.,-4%,8%,1%
COc1ccc(C2C3C=CCC(c4cccc(/C=C/c5ccccc5)c4)C3C(=O)N2Cc2ccccc2)cc1Cl (stereo unspecified),0%,.,.,-4%,-13%,.
CCOC(=O)C(C(C)=O)C(c1ccc(OC)cc1)C(C(C)=O)C(=O)OCC (stereo unspecified),-1%,3%,-22%,1%,18%,-22%
COc1ccc2cc(OCC(=O)NNC(=O)Nc3ccc(OC)c(OC)c3)ccc2c1,-35%,?,0%[11.6 µM],?,20µM*,50µM*
CN(C)S(=O)(=O)c1cccc(-c2nn(-c3ccccc3)cc2/C=C(\C#N)c2nc3ccccc3[nH]2)c1,-19%,-18%,-17%,-1%,30%,-11%
CCC1=NN2C(=N)/C(=C\c3ccc(OCCOc4ccccc4)c(OC)c3)C(=O)N=C2S1,.,.,.,.,.,-1%
O=C(O)C1=C[C@@H](c2ccccc2)C[C@@H](OCc2ccc(CO)cc2)O1,-8%,-5%,-2%,17%,-3%,-4%
SMILES,POLK inh,POLH inh,WRN helicase inh,FEN1 inh,Pol iota inh,Pol beta inh
CCc1ccccc1OCC(=O)Nc1nc(-c2cccnc2)cs1,-19%,-6%,-14%,-10%,62%,35%
CC1(C)CC[C@]2(C(=O)O[C@@H]3OC(CO)[C@@H](O)[C@H](O)[C@H]3O)CC[C@]3(C)C(=CCC4[C@@]5(C)CC[C@H](O[C@@H]6OC(C(=O)O)[C@@H](O)[C@H](O)[C@H]6O)C(C)(C)C5CC[C@]43C)[C@@H]2C1 (stereo partly specified),-28%,?,11%,-3%,-25%,.
COc1ccc(-n2c(-c3ccc(Cl)cc3)c[n+]3c2CCc2ccccc2-3)cc1,-4%,-18%,6%,-6%,33%,0%
Cc1nc2cccnc2n1C1CCN(C(=O)Nc2ccc(Cl)cc2)CC1,-1%[60.1 µM],-20%,.,-2%,25%,2%
NC(=O)[C@@H]1CCCNc2c(I)cc([N+](=O)[O-])cc2C(=O)N[C@@H](CO)C(=O)N[C@@H](Cc2ccc(O)cc2)C(=O)N1,12%,-3%,-8%,-3%,-5%,-12%
Cc1cc(=O)oc2c(CN3CCCC3)c(O)c(Cl)cc12,-24%,?,-12%,3%,-19%,?
COC(=O)C1CCN(C(=O)COC(=O)c2cc(-c3ccccc3)nc3ccc(OC)cc23)CC1,-45%,40µM*,3%[11.6 µM],-15%,20µM*,.
COc1ccc(-c2cc3ccc(O)c(CN4CCN(C)CC4)c3oc2=O)cc1OC,-8%[60.1 µM],-19%,.,2%,-22%,10%
CCOC(=O)COc1ccc(Br)cc1/C=C\c1[nH]c(=O)[nH]c(=O)c1[N+](=O)[O-],-4%,13µM*,-7%[11.6 µM],-25%,89µM*,?
O=C(NCc1ccco1)c1sc(=S)n2c1[nH]c(=O)c1ccccc12,?,22µM*,?,?,?,50µM*
NC(=O)c1cc[n+](CC2=C(C(=O)O)N3C(=O)[C@@H](NC(=O)[C@@H](c4ccccc4)S(=O)(=O)[O-])[C@H]3SC2)cc1,27µM*,3.2µM*,.,40µM*,14µM*,10µM*
O=c1cc(C(F)F)oc2c1ccc1ccccc12,-9%,-3%,-3%,-9%,-17%,13%
O=C(COCc1cc(-c2ccc(F)cc2)on1)Nc1cccc(C(F)(F)F)c1,-3%,-19%,.,-29%,13%,33%
Cc1noc(C)c1-c1cc(NCCN2CCOCC2)ncn1,1%[60.1 µM],.,.,.,.,.
CCCCN(CCCC)c1ccc(C=Nc2ccc(/C=C/c3ccnc4ccccc34)cc2)cc1C,2%,.,.,-7%,-11%,.
COc1cccc(Nc2nc3cc(Cl)c(Cl)cc3nc2-n2nc(C)cc2C)c1,-1%,-7%,.,3%,8%,3%
COc1cc(Cl)c(C)cc1NC(=O)c1cc2ccc3cccnc3c2[nH]1,-7%,?,.,-4%,?,40µM*
COc1ccc(CNC(=O)C2Cc3ccccc3CN2C(=O)c2ccco2)cc1 (stereo unspecified),-2%,-14%,-6%,-4%,5%,?
